KDM5B inh = Primary screen for KDM5B Histone Demethylases FDH-coupled qHTS. 220,000 tested, 2.6% active. AID 1347165, 2019. Lysine-specific demethylase 5B (Homo sapiens), Q9UGL1. KDM5B demethylase, FDH-coupled NADH fluorescence (FDH is formaldehyde dehydrogenase). Potency, µM (series often up to 57.7 µM), usual class: inhibitors; active means well fitted inhibition curve with a large enough effect; further: 0% is about no effect; nearly all actives have a fitted effect of over 70% in size
Target sequence (Q9UGL1 whole entry, looked up): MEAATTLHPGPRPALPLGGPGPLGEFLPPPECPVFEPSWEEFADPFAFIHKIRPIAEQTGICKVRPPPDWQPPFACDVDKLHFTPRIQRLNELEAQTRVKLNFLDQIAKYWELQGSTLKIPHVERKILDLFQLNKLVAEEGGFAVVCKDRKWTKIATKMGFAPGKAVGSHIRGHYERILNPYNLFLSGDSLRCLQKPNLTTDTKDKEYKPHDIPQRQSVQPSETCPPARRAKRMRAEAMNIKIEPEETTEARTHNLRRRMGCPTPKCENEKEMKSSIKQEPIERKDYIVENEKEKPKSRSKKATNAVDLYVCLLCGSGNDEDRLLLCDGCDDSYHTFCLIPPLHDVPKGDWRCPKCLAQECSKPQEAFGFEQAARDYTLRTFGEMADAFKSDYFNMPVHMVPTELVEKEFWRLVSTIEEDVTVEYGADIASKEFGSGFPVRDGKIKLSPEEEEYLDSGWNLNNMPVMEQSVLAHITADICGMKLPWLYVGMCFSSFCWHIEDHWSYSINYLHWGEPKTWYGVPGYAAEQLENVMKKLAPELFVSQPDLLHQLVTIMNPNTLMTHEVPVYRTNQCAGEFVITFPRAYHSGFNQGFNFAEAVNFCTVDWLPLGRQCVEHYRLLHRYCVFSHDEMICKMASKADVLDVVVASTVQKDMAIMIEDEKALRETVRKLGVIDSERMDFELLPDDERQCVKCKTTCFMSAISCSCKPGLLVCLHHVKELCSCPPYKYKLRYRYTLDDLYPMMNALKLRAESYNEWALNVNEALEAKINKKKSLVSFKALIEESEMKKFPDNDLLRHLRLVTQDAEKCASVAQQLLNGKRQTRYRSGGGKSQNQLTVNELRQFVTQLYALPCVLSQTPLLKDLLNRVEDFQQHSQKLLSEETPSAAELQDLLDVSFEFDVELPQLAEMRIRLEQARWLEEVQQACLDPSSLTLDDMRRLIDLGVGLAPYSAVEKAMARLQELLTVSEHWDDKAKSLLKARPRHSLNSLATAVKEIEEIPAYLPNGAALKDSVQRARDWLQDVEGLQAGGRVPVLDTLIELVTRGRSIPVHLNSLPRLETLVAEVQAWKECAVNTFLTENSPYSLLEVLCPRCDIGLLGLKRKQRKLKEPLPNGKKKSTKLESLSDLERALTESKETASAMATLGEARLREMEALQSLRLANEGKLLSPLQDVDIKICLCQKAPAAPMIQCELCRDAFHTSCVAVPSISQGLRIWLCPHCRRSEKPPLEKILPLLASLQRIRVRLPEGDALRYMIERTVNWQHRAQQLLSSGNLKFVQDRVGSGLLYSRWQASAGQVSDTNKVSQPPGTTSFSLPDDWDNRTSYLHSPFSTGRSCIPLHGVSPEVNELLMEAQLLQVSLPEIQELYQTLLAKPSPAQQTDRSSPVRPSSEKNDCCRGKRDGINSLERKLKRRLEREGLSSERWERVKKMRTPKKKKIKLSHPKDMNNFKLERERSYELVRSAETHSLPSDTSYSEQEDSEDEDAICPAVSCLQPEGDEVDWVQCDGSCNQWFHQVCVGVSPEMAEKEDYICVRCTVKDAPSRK
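KDM5BΔAP (200 nM final) in 50 mM HEPES pH 7.5, 0.01% Tween-20 was preincubated 10 min at RT with compound over a concentration range. Substrate mix (H3K4me3 12.5 µM, α-KG 25 µM, Fe²⁺, ascorbate, NAD⁺, FDH) was added, and NADH fluorescence change over 30 min gave dose-response curves.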
Numbers without * were called inactive; i = inactive. Shown is part of a subset that was picked to be rich in hits. Potency means the concentration at half of the fitted maximal effect.

SMILES	KDM5B inh
COCCCNC(=S)NNC(=O)CC(c1ccccc1)c1ccccc1	i
O=S(=O)(Nc1nc2ccccc2nc1Nc1cccc(F)c1)c1cccc(Cl)c1	i
CC(C)NC(=O)c1ccccc1NC(=O)Cn1cnc2c1c(=O)n(C)c(=O)n2C	i
COc1ccc(-c2nc(-c3c(C)noc3C)cc3c2cc(C)n3C)cn1	35µM*
COc1ccc(-c2nc(C)nc3c2CCC3)c2ccc(C)nc12	28µM*
Fc1ccc(Br)cc1/C=N/Nc1c(Cl)cc(Cl)cc1Cl	i
CCOc1ccccc1C(=O)N1CCC(n2cc(-c3nc(-c4ccccc4)no3)nn2)CC1	i
Cc1ccccc1-c1noc(C(C)NC(=O)c2ccccc2F)n1 (centres undefined)	i
Cc1cc2ccccc2n1CC(=O)NCC1CCC(C(=O)O)CC1 (centres undefined)	i
CCN(CC)S(=O)(=O)c1ccc(C(=O)Nc2nn[nH]n2)cc1	i
Fc1cccc(CNCCN2CCCC2)c1	i
CCc1ccc(C(=O)N2CCN(CCc3ccccc3)CC2)cc1	i
FC(F)(F)c1ccc(Cl)c(N/N=C/c2ccc(OCc3ccccc3)cc2)c1	i
Cn1cnc2c1c(=O)n(CCCSCc1c(F)cccc1Cl)c(=O)n2C	i
COc1ccccc1CC(=O)N1CCCc2ncc(C(=O)N(C)Cc3ccccc3)cc21	i
Cc1cc(C)c(CNC(=O)c2nc(-c3cccc(F)c3)cc3c2ccn3C)c(=O)[nH]1	i
CCOC(=O)c1cnc(Nc2cccc(C)c2C)c2ccccc12	i
CC(C)c1cnc(-c2cccnc2)[nH]1	i
O=C(NCCc1ccccn1)c1ccc(C(F)(F)F)cc1	i
CC(=O)Nc1ccc(CC(=O)N2CCC(C)(c3noc(C)n3)CC2)cc1	i
CN(CCNC(=O)CN1CC2CC(C1)[C@H]1CCCC(=O)N1C2)C1CCCCC1 (some centres undefined)	i
O=C(C1CCCC1)N1CC2(CCCN(CC3CCCCC3)C2)Cc2ccccc21 (centres undefined)	i
CC1(C)CNC(=O)c2nc(CCSCc3ccco3)[nH]c2C1	i
CC(C)NC(=O)N1CCNc2cnc(Nc3cccc(F)c3)nc2C1	32µM*
O=S(=O)(c1cccc(F)c1)N1CCC(N2CCOCC2)CC1	i
SMILES	KDM5B inh
Cc1ccc(NC(=O)c2cc3c(N4CCSCC4)nc(C)cn3n2)c(C)c1	32µM*
Cc1ccc(CN2CCC3(CC2)COc2ccccc2CN3)cc1	i
CC(=O)N1CCC([C@@H]2CN(Cc3ccccc3C(F)(F)F)C[C@H]2CO)CC1	i
C=C(C)Cn1c(N2CCN(Cc3ccccc3F)CC2)nc2c1c(=O)[nH]c(=O)n2C	i
CC1=C[C@@H](CNCc2ccc(F)cc2)[C@H](C(C)C)C[C@H]1Cc1nnc(-c2cncn2C)o1	i
CNC(=O)c1cc(-c2ccc(Cl)cc2)n(-c2ccccc2)n1	i
COc1ccc2[nH]c(C(=O)N3C[C@@H](C(N)=O)[C@H](c4n[nH]c(C)n4)C3)cc2c1	28µM*
CC(=O)NC1=NN(C(C)=O)C(c2ccccc2OCc2ccccc2Cl)S1 (centres undefined)	i
COc1ccc(OC)c(C2C(C(=O)c3ccco3)=C(O)C(=O)N2c2nc3ccc(C)cc3s2)c1 (centres undefined)	i
O=C(c1cn(C2CCCCC2)nn1)N1CCSCC1	i
COc1ccc(/C=C/C(=O)c2ccc3ccccc3c2OC(F)F)cc1	i
CCCCn1c(SCc2cc(=O)oc3c(C)c(C)ccc23)n[nH]c1=O	i
Cc1noc(C)c1-c1cc2c(cc(-c3ccccc3)n2C)c(-c2cnn(C)c2)n1	35µM*
CN1CCN(Cc2ccccc2Oc2ccc(C(F)(F)F)cn2)CC1	i
Cc1cc(=O)n2c3ccccc3n(CC(O)CN3CCN(c4ccccc4)CC3)c2c1C#N (centres undefined)	i
O=C(NC1CCN(Cc2cccc(C(F)(F)F)c2)CC1)C1CCCCC1	i
COc1cc(C#N)ccc1OC(C(=O)NC1CC1)c1ccc(F)cc1 (centres undefined)	i
O=C(N[C@@H]1CN(C(=O)Nc2ccc(F)cc2)CCC[C@H]1O)c1ccc(OCCN2CCCC2)cc1	28µM*
O=c1c2c(nc3cc(-c4ccccc4)[nH]n13)CN(S(=O)(=O)c1cccs1)CC2	i
CCN(CC)CC(=O)Nc1c(-c2ccccc2)c2cc(Br)ccc2[nH]c1=O	i
Cc1ncc(C(=O)NCc2ccc3[nH]c(-c4ccccc4F)c(C)c3c2)c(C)n1	20µM*
Cc1cc2nc3n(c(=O)c2n1CC(=O)Nc1ccc2c(c1)OCCO2)CCCC3	i
COc1cc(F)cc(-c2cccc(CCOc3cnc4c(ccn4CC(=O)O)c3)c2)c1	32µM*
Cc1ccccc1-c1ncc2c(n1)OCCN(c1ccccc1)C2=O	i
CNCCCNC(=O)/C(=N\O)c1ccccc1	i
SMILES	KDM5B inh
COc1ccccc1-c1nc(C(=O)NCCc2ccc(Cl)cc2)n2ccncc12	79µM*
O=C(NCCc1noc(-c2ccccc2)n1)C1CCCCC1	i
COC(=O)c1cc(-c2ccc(F)cc2)nc2onc(C3CC3)c12	i
Cc1cnc(C(=O)N[C@@H]2CCC[C@@H]2C(=O)N2CCC(Cc3ccccc3)CC2)cn1	i
CC(=O)Nc1ccc(C)cc1S(=O)(=O)N1CCCCCC1c1cccs1 (centres undefined)	i
Cc1c(Cl)cccc1NC(=O)CSc1nc2c(=O)n(C)c(=O)n(C)c2n1C	i
CC(C)(C)c1csc(NC(=O)C2CCN(c3ccc(C#N)cn3)CC2)n1	i
C[C@@H]1C(=O)O[C@H]2[C@H]1CC[C@@]1(C)Cc3sc(NC(=O)CN(C)C)nc3[C@@H](C)[C@H]21	i
Cc1cccc2nc(C(=O)N3CCN(c4cccc(Cl)c4)CC3)cn12	i
C=CCNC(=O)C(NC(=O)c1cccs1)C1CCN(C(=O)c2ccc(F)cc2)CC1 (centres undefined)	28µM*
COC(=O)CNC(=O)c1cc(-c2ccc(Cl)cc2Cl)c2nncn2n1	45µM*
S=C(Nc1cccc2ccccc12)N[C@H]1CO[C@H]2[C@@H]1OC[C@H]2OCc1ccccc1	35µM*
Cc1ccc(-n2nnnc2SCc2nc3ccsc3c(=O)[nH]2)cc1	i
CCN(CC(=O)NC)C(=O)c1n[nH]c(=O)c2ccccc12	i
CCC(C(=O)NC1CCCCC1)n1c(SCc2cccc(F)c2)nc2ccncc21 (centres undefined)	i
O=C(c1cc(=O)c2cc(Cl)cc(Cl)c2o1)N1CCN(Cc2ccccc2)CC1	i
COc1ccccc1-c1cc(C(=O)N(C)C)c2cnn(C)c2n1	i
CO[C@@H]1COCC[C@H]1NC(=O)COc1cccc(-n2cnnn2)c1	i
CCOc1cc(N)ccc1OC(F)F	i
CC(C)(C)c1cc(NC(=O)Nc2ccc(F)cc2)no1	i
Cc1ccc(C(=O)NCCn2ccn3nc(-c4cc(C)ccc4C)cc3c2=O)cc1	i

Source: PubChem
